Shown are actives, neighbours in structure and some others; about 3.4% of the full set was active somewhere.
HSF1 inhib = HSF1 inhibition | 300,000 tested, 0.77% active | NIH3T3-HGL HSE-luciferase, MG132-induced, luminescence 8 h; active compounds read low | activity change, negative = inhibition, % at 7.5 µM (by protocol);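 active = more than half of replicate wells show activity change below -50%, luminescence cut by over half; inconclusive = some wells, but at most half, below -50%; inactive = no replicate well below -50%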;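 note: luciferase reports HSF-1 transcriptional activity via heat shock element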
Vif inh = HIV Vif inhibition; HEK293T cells, Vif self-association by quenched fluorescence, imaging, 24 h; inhibition, % at 7.49 µM; 340,000 tested, 0.35% active; in the data active = inhibition above about 50%, passing the limit was not always enough; inconclusive = no clear call, values can overlap the other calls; inactive = below about 31%
esBAF inh = inhibitors of esBAF chromatin remodeling in mouse ES cells. Bmi1-luciferase knock-in reporter, 24 h; 100% = twice the neutral-well signal. reporter increase, % at 12.5 µM. 350,000 tested, 2% active; in the data active = activation above about 40%; inconclusive = no clear call, values can overlap the other calls;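 note: a rise in the Bmi1 reporter signal indicates esBAF inhibition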
HSF1 activator = increases HSF-1 driven luciferase reporter signal; activation, % at 9 µM; NIH3T3-HGL HSF-1 luciferase reporter, MG132, 8 h; 100% = twice DMSO control signal; 300,000 tested, 1.7% active; AID 504408;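 active = mean replicate activation of at least 50% with a set share of replicates each reaching 50%; inconclusive = only one of those two conditions met; inactive = mean below 50% and too few replicates reaching it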
Numbers stand for hits; - = inactive; ? = inconclusive; . = not tested or not shown.

SMILES	HSF1 inhib	Vif inh	esBAF inh	HSF1 activator
CCN(CC)CCCNC(=O)C1CCC(CNS(=O)(=O)c2ccc(Cl)cc2)CC1 (centres undefined)	-67	-	-	-
O=C(CSCc1cccc(Br)c1)N=Nc1c(O)[nH]c2ccccc12	-	-	.	-
O=C(N/N=C/c1cccc(C(F)(F)F)c1)c1ccc(O)cc1	-74.5	-	.	-
COC(=O)c1sc(NC(=O)Cc2cccs2)nc1C	-	-	42	-
CC(C)c1ccc(/C=N/NC(=O)c2cccc(Cl)c2)cc1	-	-	.	55
COc1ccccc1CNC(=O)Cn1cccc1C(=O)c1ccccc1C	-	-	43	-
CC1(C)CC(=O)C2=C(C1)N1C(=C(C#N)C2c2ccccc2Cl)N=C(N)c2ccccc21 (centres undefined)	-	-	-	-
O=C(c1cccs1)n1nc(-c2ccco2)nc1SCc1ccccc1	-54	.	.	-
COc1ccccc1NC(=O)c1cc2ccccc2o1	-	-	72	-
Cc1ccc(Cn2ccsc2=NC(=O)COC(=O)c2ccc(O)cc2O)cc1	-	.	47	-
CC1CCCN(C(=O)C2(NC(=O)Nc3cccc(F)c3)CCCCC2)C1 (centres undefined)	-86	-	-	-
Cc1cccc(Nc2nc(-c3ccc(O)c(O)c3)cs2)n1	-	64	93	-
CSc1ccccc1-c1nnc(-c2ccc(Cl)cc2Cl)o1	-	-	.	54
CCCNC(=O)C[C@H]1CC[C@@H]2[C@H](COC[C@@H](O)CN2C(=O)c2cc(Cl)cc(Cl)c2)O1	.	.	-	.
Cc1cccc(Nc2nc3ccccc3s2)c1C	-	-	.	125
CCOC(=O)c1c(-c2ccc(C)cc2)csc1NC(=O)CCN1CCOCC1	-	-	.	-
C/C(=N\Nc1nncc2ccccc12)c1ccc(C(C)(C)C)cc1	-	-	49.4	-
COc1ccc(S(=O)(=O)Nc2ccc3c(c2)C(=O)N([C@@H](C)CO)C[C@@H](C)[C@H](CN(C)CC2CCCCC2)O3)cc1	.	.	-	.
O=c1cc(CO)oc2ccccc12	.	-	-	.
CCCc1ccc(C(O)c2ncc(-c3cccc(F)c3)[nH]2)cc1 (centres undefined)	.	-	-	.
CC(C)NC(=O)c1ccc(-c2ccc(Cl)c(C(F)(F)F)c2)o1	-	-	.	-
Cc1noc(C)c1C(=O)N1CCC(C(=O)c2ccccc2)CC1	-61.7	-	-	-
C[C@@H]1CN([C@@H](C)CO)C(=O)c2cc(NC(=O)Nc3cccc4ccccc34)ccc2O[C@@H](C)CCCCO[C@H]1CN(C)Cc1ccc(Cl)c(Cl)c1	.	.	-	.
FC(F)(F)Oc1ccccc1-c1nnc(-c2cccc(C(F)(F)F)c2)o1	.	-	-	.
CC(C)c1cn(CC[C@@H]2CC[C@@H](NC(=O)Nc3cc(Cl)cc(Cl)c3)[C@H](CO)O2)nn1	.	.	-	.
SMILES	HSF1 inhib	Vif inh	esBAF inh	HSF1 activator
CC1CCCN(c2ncnc3c2cnn3-c2ccc(Cl)cc2)C1 (centres undefined)	-90.2	-	-	-
CC1(C)C(=O)Nc2ccccc2N1C(=O)Cn1ncc(Cl)c(Cl)c1=O	-	-	.	54
Oc1ccc(-c2csc(Nc3ccccn3)n2)cc1O	-	-	-	-
CN(C)CC(=O)Nc1ccc2c(c1)[C@H]1C[C@@H](CC(=O)NCc3cc(F)ccc3F)O[C@H](CO)[C@H]1O2	.	.	-	.
O=C(Cn1ncc(Cl)c(Cl)c1=O)N1CCN(Cc2ccccc2)CC1	-	-	.	55
OCc1c(OCc2cccc(F)c2)ccc2ccccc12	-	-	63	62
C/C(=N\N=C(/C)c1cccc(N)c1)c1cccc(N)c1	-	-	.	64.3
O=C(C#Cc1ccccc1)c1ccc([N+](=O)[O-])cc1	-	?	.	61
Cc1nn(-c2ccc(C(=O)O)cc2)c(N)c1-c1ccccc1	-	-	61	-
Oc1ccc(/C=C/c2ccnc3ccccc23)cc1	-	-	-	69
CC(C)C#Cc1ccc2c(c1)O[C@@H](CN(C)C(=O)NC(C)C)[C@@H](C)CN([C@@H](C)CO)S2(=O)=O	.	.	-	.
COc1ccc(-c2cn(CC[C@H]3CC[C@H](NC(=O)NC(C)C)[C@@H](CO)O3)nn2)cc1	.	.	-	.
O=C(CSc1nc2ccccc2n1S(=O)(=O)c1ccccc1)N1CCCCC1	-56.0	-	-	-
C[C@@H]1CCCCO[C@H](CN(C)S(=O)(=O)c2cn(C)cn2)[C@@H](C)CN([C@@H](C)CO)C(=O)c2cc(NC(=O)c3ccccc3)ccc2O1	.	.	-	.
O=C(C1CCOCC1)N1C[C@H]2[C@@H](c3ccccc31)[C@H](CO)N2Cc1ccccc1Cl	.	.	-	.
c1ccc(-c2noc(COc3ccc4c(c3)OCO4)n2)cc1	-	.	63	55
O=C(CSc1ccccc1)Nc1ccc(N2CCN(c3ccccc3)CC2)c(F)c1	-	-	-	55
Cc1ccc2nc(NCc3ccccc3)[nH]c2c1	-	-	-	233
CCCN(CCC)C(=O)CSc1nc2ccsc2c(=O)n1NC(=O)c1ccccc1	-57	-	-	-
O=Cc1ccc(OCc2ccccn2)cc1	-	-	-	-
CCCNC(=O)[C@H]1[C@H](CO)[C@H]2Cn3c(ccc(-c4ccccc4F)c3=O)[C@H]2N1CC1CC1	.	.	-	.
C[C@H](CO)N1C[C@H](C)[C@@H](CN(C)Cc2ccc(Cl)c(Cl)c2)OCCCC[C@H](C)Oc2ccc(NC(=O)Nc3ccc(C(F)(F)F)cc3)cc2C1=O	.	.	-	.
Nc1cccc2c1C(=O)N(C(=O)/C=C/c1cccc(Br)c1)C2=O	-	-	-	106
O=C(C=Cc1ccccc1)c1cccs1	.	-	.	.
Cc1c(NS(=O)(=O)c2cc(C(=O)NCCN(C)C)ccc2Cl)c(=O)n(-c2ccccc2)n1C	-74	.	-	-
SMILES	HSF1 inhib	Vif inh	esBAF inh	HSF1 activator
COc1cc(-c2nc(-c3ccccn3)no2)cc(OC)c1OC	-	-	50	-
Cc1ccc[n+](-c2nc([O-])sc2C=O)c1	.	-	.	.
O=C(NC1CCCCC1)c1cc(-c2ccc(F)cc2)on1	-	-	59	54
N/C(=N\OC(=O)c1ccccc1Cl)c1ccncc1	-	-	.	-
COc1cccc(/C=N/Nc2ccc([N+](=O)[O-])cn2)c1O	-	-	-	96.1
Cc1ccc(OCC(=O)NC(=S)Nc2ccc3c4c(cccc24)CC3)cc1	-	-	.	-
C[C@@H]1CCCCO[C@@H](CN(C)C(=O)Cc2ccccc2)[C@H](C)CN([C@@H](C)CO)C(=O)c2cc(NS(C)(=O)=O)ccc2O1	.	.	-	.
O=C(C[C@@H]1C[C@H]2c3cc(NC(=O)C4CCC4)ccc3O[C@H]2[C@H](CO)O1)NCc1ccc(-c2ccccc2)cc1	.	.	-	.
COc1ccc(-c2c(C)nn(-c3ccccc3)c2N)cc1OC	-	-	-	-
N#CCc1nn(-c2ccccc2)c2ncnc(N)c12	-60	-	.	-

Source: PubChem
